# Screens: PubChem BioAssay, Broad Institute
# Sampled rows, rich in hits. Any-hit rate of the full collection: about 8.1%.
# MITF inhib: blocks MITF activity; 37,000 tested, 0.28% active; TRPM1 promoter luciferase, luminescence, 24 h; inhibition, % (concentration not given with the values); in the data active = inhibition above about 85%;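 also: human melanocyte line stably carrying TRPM1 promoter luciferase reporter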
# NOMO-1 viab: STK33 inhibitor candidate reducing NOMO-1 cell viability; inhibition, % (concentration not given with the values); 37,000 tested, 7.5% active; NOMO-1 AML viability, CellTiter-Glo luminescence, 72 h; in the data active = inhibition above about 80%
# Shh pathway inh: Sonic Hedgehog pathway inhibition; inhibition, % (concentration not given with the values); Shh-LIGHT2 Gli-luciferase reporter, 30 h; 22,000 tested, 2.1% active;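 active = mean inhibition across valid replicates above about 65%, limit read from the data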;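 also: pathway switched on by Shh-conditioned medium diluted 1 in 25 in low serum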
# * = called active by the depositor; ? = inconclusive; / = no result shown.
SMILES,MITF inhib,NOMO-1 viab,Shh pathway inh
O=C(CSc1nc2ccc(NC(=O)c3ccccc3Br)cc2s1)Nc1ccccc1,11.9,20.1,/
COc1cc(NC(=O)COc2cc(C)c(Cl)c(C)c2)c(C(=O)O)cc1OC,-13.8,-0.7,/
Cc1cccc(N(CC(=O)NC(C)(C)C)S(=O)(=O)c2ccc(Cl)cc2)c1,11.2,-9.9,/
C[C@H](CO)N1C[C@H](C)[C@H](CN(C)Cc2ccc(Oc3ccccc3)cc2)Oc2ccc(N(C)C)cc2CC1=O,13.9,-4.2,3.9
O=c1cc(N2CCOCC2)oc2c1ccc1ccccc12,-1.8,17.6,-70.0
COc1ccccc1NC(=O)c1ccc(OC(C)C(=O)Nc2cc(Cl)ccc2C)cc1 (stereo not given),-10.4,14.6,/
O=C(C/C(=C1/CCc2ccccc2C1=O)c1ccccc1)c1ccccc1,50.3,114.9*,103.0*
C[C@@H]1CCCCO[C@H](CN(C)CC2CCCCC2)[C@@H](C)CN([C@H](C)CO)C(=O)c2cc(NC(=O)c3ccncc3)ccc2O1,-1.4,18.4,-19.8
COc1ccc(CN2C(=O)C(O)(CC(=O)c3ccc4ccccc4c3)c3ccccc32)cc1OC (stereo not given),12.2,61.2,/
CC1CCc2c(sc3nc(SCC(=O)NCC4CCCO4)n(-c4ccccc4)c(=O)c23)C1 (stereo not given),-1.2,?,/
C[C@H](CO)N1C[C@H](C)[C@@H](CN(C)S(=O)(=O)c2cccs2)Oc2c(NC(=O)c3ccc(-c4nccs4)cc3)cccc2C1=O,-11.7,7.3,40.4
CC(=O)Nc1cccc(-c2nnc(SCC(=O)Nc3cccc(Cl)c3)n2C)c1,-5.1,-8.3,/
C[C@@H]1CCCCO[C@H](CN(C)Cc2ccc(Cl)c(Cl)c2)[C@@H](C)CN([C@H](C)CO)C(=O)c2cc(NS(=O)(=O)c3ccc(Cl)cc3)ccc2O1,52.5,115.8*,20.3
C[C@@H]1CN([C@@H](C)CO)C(=O)c2cc(NS(=O)(=O)c3ccc(F)cc3)ccc2O[C@H]1CN(C)Cc1ccc(Oc2ccccc2)cc1,26.6,97.8*,/
CC1=Nc2ccc(Br)cc2C(c2ccccc2)N1CC(=O)NN (stereo not given),-2.8,19.1,-15.3
CCOc1ccc(-n2c(SCC(=O)OC)nnc2-c2ccccc2)cc1,-3.3,56.0,/
C/C=C(\C)C(=O)OC1C(OC(=O)/C=C(/C)CC(=O)O)C2(CO)C(O)CC3(C)C(=CCC4C5(C)CCC(OC6OC(C(=O)O)C(O)C(OC7OC(C)C(O)C(OC8OC(CO)C(O)C(O)C8O)C7O)C6O)C(C)(C)C5CCC43C)C2CC1(C)C (stereo not given),97.7*,122.1*,96.9*
C[C@H]1CN([C@@H](C)CO)C(=O)c2cc(NC(=O)Nc3ccc(C(F)(F)F)cc3)ccc2O[C@@H]1CN(C)S(=O)(=O)c1ccc(Cl)cc1,20.5,121.3*,47.4
CC(=O)OCC/C(=C\CC1(O)C(C)CCC2C(C)(C)CCCC21C)COC(C)=O (stereo not given),-11.1,56.0,-7.1
N#Cc1c(NC(=O)CSc2n[nH]c(-c3ccc(Cl)cc3)n2)sc2c1CCCC2,36.7,7.9,/
C[C@H]1CN([C@@H](C)CO)C(=O)c2cccc(NC(=O)Nc3ccc4c(c3)OCO4)c2O[C@@H]1CN(C)Cc1ccc(Cl)c(Cl)c1,5.1,90.6*,-13.1
COc1ccc(CN(C)C[C@@H]2Oc3ccc(NC(=O)Nc4ccc(C(F)(F)F)cc4)cc3CC(=O)N([C@H](C)CO)C[C@H]2C)cc1,2.9,18.4,-34.7
O=C(Nc1ccccc1)OC1CCCC1,-8.5,35.6,/
CCOc1ccc(S(=O)(=O)NCc2ccccc2)cc1-c1nc2c(C(C)(C)C)nn(C)c2c(=O)[nH]1,76.5,127.0*,78.9*
COc1cc(NC(=O)COc2ccc(C)c(C)c2)ccc1NC(=O)c1ccccc1Cl,-2.2,26.2,/
SMILES,MITF inhib,NOMO-1 viab,Shh pathway inh
CCn1c(SCC(=O)Nc2ccccc2F)nnc1-c1ccccc1F,2.0,-1.5,/
O=C(COc1ccc2cc(Br)ccc2c1)Nc1cccc([N+](=O)[O-])c1,-23.8,16.9,/
Cc1cc[n+](Cc2ccccn2)c(N)c1,0.5,8.5,-25.9
C=C1CC[C@@H]2[C@](C)(CO[C@@H]3O[C@H](CO)[C@@H](O)[C@H](O)[C@H]3O)CCC[C@@]2(C)[C@@H]1CCC1=CCOC1=O,0.1,16.1,-27.4
CCOC(=O)c1c(CSc2nc(C)ccc2C#N)oc2ccc(OC(C)=O)cc12,66.3,117.0*,99.8*
Cc1ccc(S(=O)(=O)CCSc2cccc(C(=O)Nc3ccccc3)c2)cc1,4.1,-2.7,/
CCn1c2ccccc2c2cc(NC(=O)COc3ccc([N+](=O)[O-])cc3)ccc21,-0.3,-27.4,/
